TRHR enhancer – allosterically enhances the human TRH receptor. P34981. TRHR cells, fluo-8 calcium fluorescence, EC20 TRH enhancement. enhancement, % at 2 µM. hit rate 0.66% among 360,000; in the data active = enhancement above about 30%; note: 0% is about no effect
Target sequence (P34981 whole entry, looked up): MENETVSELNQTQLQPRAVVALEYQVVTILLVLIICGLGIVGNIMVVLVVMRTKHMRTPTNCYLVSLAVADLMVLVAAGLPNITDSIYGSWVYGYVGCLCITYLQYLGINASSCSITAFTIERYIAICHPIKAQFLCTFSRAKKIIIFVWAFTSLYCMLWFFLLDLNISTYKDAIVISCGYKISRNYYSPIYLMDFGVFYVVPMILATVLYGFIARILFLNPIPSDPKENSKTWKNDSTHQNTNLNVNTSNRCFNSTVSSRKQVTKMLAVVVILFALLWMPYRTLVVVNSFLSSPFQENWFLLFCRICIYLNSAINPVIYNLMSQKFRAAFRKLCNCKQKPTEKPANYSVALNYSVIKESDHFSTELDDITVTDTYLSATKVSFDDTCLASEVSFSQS
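TRHR-expressing cells loaded with fluo-8 calcium dye were read kinetically (ex 480/em 530) during compound addition, then stimulated with an EC20 of TRH (10 nM final). Enhancement of the Gq-mediated intracellular calcium response was scored.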
TRPML1 ag – activates the human TRPML1 channel | activation, % (concentration not given with the values) | hit rate 0.12% among 410,000 | AID 624414 | TRPML1-expressing cells, Ca2+ dye fluorescence, FDSS | Q9GZU1; in the data active = activation above about 50%; inconclusive = mostly about 30% to 49%; note: 0% is about no effect
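Tet-induced TRPML1-DL cells, 1,500 per well, cultured overnight, were loaded with a no-wash Ca2+ dye for 45–90 min. Calcium fluorescence was recorded on the FDSS for 110 s after compound addition, before the EC80 agonist (4 uM 54-4) was added.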
TSG101-PTAP inh – blocks PTAP/TSG101 interaction to inhibit HIV-1 budding | Fluorescence polarization, FITC-PTAP peptide / Tsg101 binding | Potency, µM (top dose mostly 115 µM), for the others: at the highest dose activity change, negative = inhibition, actives largely listed as inhibitors | 340,000 tested, under 10 active | AID 493005; active = well fitted inhibition curve with a large enough effect in the main read-out, with a control signal flat, not every such curve was filed as active; inconclusive = small, poorly fitted or top-dose-only effect, or effect the other way, or a change in a side signal; inactive = no such curve, though single readings can be large or run the other way; note: potency is the fitted concentration of half-maximal effect; % of control where 0% means no effect
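Compounds were pin-transferred onto Tsg101 binding domain (10 uM final) in HEPES pH 7.5 buffer, then FITC-PTAP peptide was added at 50 nM final. After 20 min at RT, polarization reported peptide displacement across a qHTS concentration series.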
TRHR agonist – TRH receptor (human) agonism | P34981 | TRHR cells, calcium flux fluo-8, FDSS agonist mode | activation, % at 2 µM | hit rate 0.18% among 360,000 | AID 493084; in the data active = activation above about 30%; note: 0% is about no effect
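In this calcium-flux screen, cells bearing human TRHR are dye-loaded with fluo-8, baselined for 10 cycles, then exposed to library compounds; positive kinetic calcium responses during the agonist phase mark hits, with TRH as control.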
TRPML1 inh – blocks the human TRPML1 channel; AID 624415; TRPML1-inducible cells, Ca2+ dye fluorescence, FDSS; active compounds read low; inhibition of EC80 agonist-evoked calcium signal; activity change, negative = inhibition, % (test concentration not listed); hit rate 0.02% among 390,000; in the data active = activity change below about -50%; inconclusive = between about -30% and that limit;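 note: stimulus is agonist 54-4 at its EC80 concentration; % is set by controls: 0 for no effect and ±100 for the full control effect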
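Tet-induced TRPML1-DL cells loaded with Ca8 no-wash calcium dye were read kinetically on FDSS. Compound addition was followed by EC80 agonist 54-4 (4 uM final); inhibition was read over 110 s.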
Starred values were filed as active, the others as inactive; ? = inconclusive; · = no result shown; ! = not active in a repeat. Rows were chosen to be rich in hits. Some 0.81% of all compounds tested hit in one or more screens of this group.

SMILES	TRHR enhancer	TRPML1 ag	TSG101-PTAP inh	TRHR agonist	TRPML1 inh
N#CCc1nc2ccc(S(=O)(=O)N3CCOCC3)cc2s1	2.0	-0.6	-2.4%	34.9*	-25.1
O=C(CNC(=O)c1ccc2ccccc2c1)OC(C(=O)Nc1cc(C(F)(F)F)ccc1Cl)c1ccccc1 (configuration not stated)	-10.7	·	·	2.6	·
COc1ccc(C2=C/C(=C/c3cccnc3)C(=O)O2)cc1OC	1.9	?	0.0%	44.9*	0.7
COc1cccc(/C=C/c2cnc3ccccc3n2)c1OC	·	-0.3	·	·	·
COc1ccc(NS(=O)(=O)c2ccc3[nH]c(=O)[nH]c3c2)cc1OC	31.6*	-0.6	0.0%	1.3	-3.5
Cc1ccc(S(=O)(=O)NCC(=O)OCc2csc(-c3ccccc3)n2)cc1	33.1*	1.1	0.3%	-0.9	-9.8
Cc1cc2c(s1)c1cnn(Cc3cccc(F)c3F)c(=O)c1n2C	-2.0	·	·	-0.1	·
COc1ccc(/C=C/c2ccnc3ccccc23)c(OC)c1	·	0.0	·	·	·
CCCCCn1ccc(=N)cc1	36.0*	0.0	-15.1%	-0.2	9.6
COc1ccc(/C=N/NC(=O)CNC(=O)c2ccc3c(c2)OCCO3)c(C(=O)O)c1OC	30.1*	-0.8	-4.4%	0.3	-5.6
CC(C)CC(N)c1cn([C@@H](CCC(=O)O)C(=O)N2CCNCC2)nn1 (some centres not stated)	-2.4	-0.5	1.5%	-0.3	13.5
O=C1C2C(c3ccccc3)C=CC(c3ccccc3)C2C(=O)N1C1CCCCC1 (configuration not stated)	35.3*	-0.1	-3.8%	-0.4	-6.8
O=C([C@@H]1CC=C[C@@H]2CCN(C3CC3)C(=O)[C@@H]21)N1CCOCC1	·	-0.5	·	·	·
CN(C)CCCNC(=O)c1cc(C(=O)Cc2ccccc2)c[nH]1	33.9*	0.4	-5.0%	1.0	20.5
COC(=O)c1nnn(CC(=O)NC(=O)Nc2ccccc2F)c1C(=O)OC	31.0*!	0.3	-8.0%	0.6	42.9
CC(C)C(=O)NNC(=O)c1csc(-c2cccs2)n1	31.6*	-1.2	-2.0%	-0.6	5.9
Cc1nc2ccccn2c1C(=O)NNS(=O)(=O)c1ccc(Cl)cc1	33.0*	-1.2	-0.2%	-0.9	-3.1
CNCC(=O)c1c[nH]c2ccccc12	·	-0.7	·	·	·
COC(=O)c1c(C)cccc1C1CN=NC12Cc1ccccc1C2=O (configuration not stated)	·	112.9*	-2.0%	·	-19.6
COc1cc(Nc2nc3ccccc3nc2NS(=O)(=O)c2ccc([N+](=O)[O-])cc2)cc(OC)c1OC	5.4	118.9*	-2.8%	0.3	?
c1ccc(C2=Nn3c(nnc3-c3n[nH]c4c3CCC4)SC2)cc1	0.9	2.4	-4.9%	-0.4	9.2
CCC1=NN(C(=O)c2ccc(Cl)cc2)C(O)(c2ccccc2)C1 (configuration not stated)	-10.8	·	-4.7%	0.0	·
CN(C)c1ccc(/C=C/c2nc3ccccc3s2)c(Cl)c1	·	15.4	·	·	·
COc1ccc(S(=O)(=O)Nc2ccc3ccccc3c2)cc1C	9.4	2.7	-3.8%	0.3	-4.0
O=S1(=O)CCO[C@H]2CCCC[C@@H]2N1Cc1ccccc1	·	-1.2	·	·	·
SMILES	TRHR enhancer	TRPML1 ag	TSG101-PTAP inh	TRHR agonist	TRPML1 inh
O=C(CN1C(=O)c2ccccc2C1=O)NC1CCCCC1	-2.0	-0.5	3.3%	-1.2	3.0
COc1ccc(Cl)cc1S(=O)(=O)N1CCN(S(=O)(=O)c2ccc3c(c2)OCCO3)CC1	4.7	·	·	-0.3	·
C#CCn1c(=NC(=O)c2ccccc2[N+](=O)[O-])sc2cc(S(C)(=O)=O)ccc21	30.2*	-0.5	0.3%	-0.1	5.7
CN(CCC#N)c1ccc(/C=C/c2ccnc3ccccc23)cc1	·	4.1	·	·	·
Cc1ccc(COC(=O)c2cc(S(=O)(=O)N3CCCCC3)ccc2N2CCOCC2)cc1	-6.0	1.4	-1.5%	0.6	44.2
Cc1ccc(NC(=O)Cn2cc(S(=O)(=O)N3CCCC3)c(S(=O)(=O)N3CCCC3)c2)cc1C	-4.1	-0.5	·	3.6	-10.9
COc1cc(/C=C(\C#N)c2ccccn2)cc(OC)c1O	4.7	19.8	-0.5%	47.0*	30.0
NS(=O)(=O)c1ccc(-c2ccc(/C=N/Nc3ccc(C(=O)O)cc3)o2)cc1	1.6	·	1.0%	1.7	·
CCOC(=O)c1sc(NC(=O)C2c3ccccc3Oc3ccccc32)c(C(=O)OCC)c1C	32.5*	0.0	·	-0.5	-25.2
O=[N+]([O-])c1ccc2c(c1)/C(=C/c1ccc(C=S)cc1)C=C2	·	-0.7	·	·	·
COC(=O)c1ccc2c(c1)C(=O)/C(=C/c1ccc(O)cc1)O2	-6.4	7.0	0.1%	30.7*	23.2
COc1ccc(NC(=O)c2ccc3ncsc3c2)cc1	34.8*	0.7	-3.9%	-0.8	-14.3
COc1ccc(S(=O)(=O)N2CCC(C(=O)Nc3ccc(Oc4ccccc4)cc3)CC2)cc1OC	32.3*	-0.8	·	-0.1	23.6
CSc1ccccc1NC(=O)CN(C1CCCCC1)S(C)(=O)=O	-11.8	0.1	-2.2%	-0.4	-9.7
Cc1ccccc1CNS(=O)(=O)c1c(C(=O)N2CCCC2)c(C)n(C)c1C	34.8*	-0.1	0.1%	-0.2	-9.8
CC(NCc1ccccc1)C1COc2ccccc2O1 (configuration not stated)	31.3*	1.3	-0.9%	0.0	-0.1
COc1ccc(CNc2nc3c(-c4ccc(C)cc4)nnn3c3ccccc23)cc1	43.9*	-0.9	·	0.2	5.8
CC(C)c1nc(N2CCN(C(=O)c3ccccc3)CC2)c(C#N)c2c1COC(C)(C)C2	-6.5	-0.3	-5.5%	-0.9	3.5
CC(C)(C)/C=N/NC(=O)CNC(=O)c1ccc2c(c1)OCCO2	1.1	1.3	-2.3%	0.2	13.4
COc1cc(/C=C2\SC(=S)N(NC(=O)c3ccc(O)cc3)C2=O)ccc1O	-1.4	?	6.8%	47.6*	24.6
CCN(Cc1cccc(S(=O)(=O)O)c1)c1ccc(C(=C2C=CC(=[N+](CC)Cc3cccc(S(=O)(=O)O)c3)C=C2)c2ccc(O)cc2S(=O)(=O)O)cc1	·	-1.0	·	·	·
CCn1nnnc1Sc1nc(C)nc2scc(-c3ccccc3)c12	·	-1.0	·	·	·
CC(C)Cc1nn2c(=O)cc(COC(=O)c3ccccc3NC(=O)c3ccccc3)nc2s1	2.7	-0.1	·	-1.2	-55.6*
COc1cc2cncnc2cc1OCCCCC(N)=O	·	0.4	·	·	·
N#CN1CCC(N[S+](=O)([O-])c2cccc(F)c2)CC1	5.7	·	·	-1.1	·
